# EWS-Fli inh = inhibitors of EWS/Fli oncoprotein transcriptional activity; 350,000 compounds, 0.67% hits; AID 651661; A673 NR0B1-luciferase reporter, viability-normalised; inhibition, % at 12.6 µM;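 active = mean inhibition of at least 50% after viability correction, with every replicate also passing that limit; inconclusive = mean reaches 50% but only one of two replicates passes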;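 also: firefly luciferase signal divided by Alamar Blue viability fluorescence both relative to DMSO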
# PAX8 reporter = inhibitors of PAX8 transcriptional activity in RMG-I cells; RMG-I TPO-luciferase reporter, SteadyGlo, 24 h; 360,000 compounds, 1.2% hits; inhibition, % at 12.6 µM;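 active = mean replicate inhibition at least 60% with every replicate also reaching 60%; inconclusive = only one of the two criteria is met; inactive = mean below 60% and not all replicates reaching 60%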;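 also: luciferase light reporting Pax8 driven TPO promoter activity; plate controls were median of neutral control wells for no effect and mitoxantrone controls for full effect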
# Env fusion inh = HIV envelope-mediated fusion inhibition | HeLa-JRFL Env/CEM21 cell fusion, luciferase | 360,000 compounds, 1.1% hits | inhibition, % at 12.3 µM;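 active = mean replicate inhibition score of at least 50 and every replicate individually at or above 50; inconclusive = only one of the two criteria met; inactive = mean below 50 and not all replicates reaching 50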;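 also: 0% = plate neutral controls and 100% = maraviroc near 300 nM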
# miR-122 sensor = blocks miR-122 activity in Huh7 sensor cells; Huh7 miR-122 Renilla luciferase sensor, 48 h; neutral wells = 0, positive control = 100; activation (reporter increase), % at 12.5 µM; 340,000 compounds, 0.3% hits; AID 602342;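 active = mean replicate activation score at least 90 and every replicate individually at or above 90; inconclusive = only one of the two criteria met; inactive = neither criterion met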;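 also: higher luciferase means less miR-122 activity so hits act as miR-122 inhibitors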
# C2C12 statin = protects C2C12 myotubes from simvastatin toxicity; ATP luminescence, 48 h; scaled: DMSO 0, geranylgeraniol control 100; rescue of ATP level, % at 7.49 µM; 330,000 compounds, 0.78% hits; AID 602340;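 active = mean ATP rescue above about 67%, or every replicate alone reaching that limit, limit read from the data, passing the limit was not always enough; inconclusive = no clear call, values can overlap the other calls; inactive = mean under the limit and some replicate under it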;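 also: myotubes were challenged with 10 µM simvastatin during compound exposure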
# GSIS activator = primary screen for activators of insulin secretion dependent on glucose, INS-1E cells, GLuc reporter luminescence. INS-1E GLuc reporter insulin secretion, 2-3 h. activation, % at 16.6 µM. 370,000 compounds, 0.61% hits. AID 743287;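 active = lowest replicate activation of at least 40%, so every replicate reaches that level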;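 also: 0% = median of neutral control wells and 100% = median of IBMX positive control wells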
# Starred values were filed as active, the others as inactive; i = inactive; ? = inconclusive; . = no result given; [ ] = another dose, or the depositor's remark. Sampled rows, rich in hits. Any-hit rate of the full collection: about 3.1%.
SMILES,EWS-Fli inh,PAX8 reporter,Env fusion inh,miR-122 sensor,C2C12 statin,GSIS activator
COc1cc(C2c3cc4c(cc3C3OC(=O)C2C3CO)OCO4)cc(OC)c1OC (configuration not stated),38,76*,-147,13,-32,.
CN(C)C(=O)C[C@H]1CC[C@H]2[C@@H](COC[C@H](O)CN2CC2CCCCC2)O1,-5,0,6[16.7 µM],0[16.7 µM],2,31
CCOc1ccc(CCNC(=O)COC(=O)c2cccnc2OCC)cc1OCC,.,.,-82,2,41,61*
CCC(C)(NC(=O)c1ccc(=O)[nH]c1)C(=O)NC1CCCC1 (configuration not stated),-6,1,-5,-4,92*,.
O=C(Cc1cn(Cc2cccc(Cl)c2)c2ccccc12)N1CCCCCC1,7,3,9,.,.,-1
CC(C)C[C@H]1COCn2nncc2CC[C@@H](Cc2ccccc2)C(=O)N1,3,2,66*[16.7 µM],.,.,-2
C[C@H](CO)N1C[C@H](C)[C@H](CN(C)Cc2ccc(C(=O)Nc3ccccc3N)cc2)Oc2c(NC(=O)Nc3ccc(F)cc3)cccc2C1=O,-1,14,.,.,.,12
Cn1cc(C2=C(c3ccc(Cl)cc3Cl)C(=O)NC2=O)c2ccccc21,-79,92*,13,1,-9,6
Cn1c(=O)c2c(nc(SCC(=O)NCc3ccc4c(c3)OCO4)n2Cc2ccc(Cl)cc2)n(C)c1=O,.,11,106*,.,.,.
CCN1C(=O)S/C(=C/c2ccc(Sc3nc4ccccc4[nH]3)o2)C1=O,6,4,62*,12,-55,10
Cc1ccc(C)c(NS(=O)(=O)c2cc(C(=O)Nc3ccccc3-c3ccccc3)ccc2C)c1,.,.,71*,45,-7,-39
COc1ccc(/C=C2\CCCCC2=O)cc1,-47,-31,12,7,-8,.
CCCNC(=O)N1C[C@H](O)COC[C@@H]2O[C@H](CC(=O)N[C@H]3CCN(Cc4ccccc4)C3)CC[C@H]21,-2,-30,2[16.7 µM],19[16.7 µM],20,4
Cc1cc(Br)ccc1OCCn1ccnc1,8,73*,.,-1,.,-9
CC(=O)c1sc(NC(=O)CCS(=O)(=O)c2ccc(C)cc2)nc1C,5,85*,3,11,-8,4
COCC(=O)Nc1ccc2c(c1)C(=O)N(C)C[C@@H](OC)[C@@H](C)CN(Cc1ccncc1)[C@H](C)CO2,-9,12,-12[16.7 µM],-15[16.7 µM],-7,18
Cc1ccccc1OCC(=O)Nc1ccccc1-c1ccccc1NC(=O)COc1ccccc1C,.,43,64*,-11,.,-35
O=c1[nH]cnc2nc(-c3ccccc3)c(-c3ccccc3)nc12,.,10,-6,-2,-31,.
Fc1ccc(N=C2NN=C(c3cc(F)ccc3F)CS2)cc1,-124,-101,-30,.,.,5
Cc1cc(C)cc(NC(=O)c2ccc(CN3CCc4ccccc4C3)cc2)c1,-2,14,10,.,-37,-16
CO[C@H]1CN(C)C(=O)c2cc(NC(=O)C3CC3)ccc2OC[C@@H](C)N(C(=O)c2cnccn2)C[C@@H]1C,-7,4,.,.,12,5
CCCCCCCCC#Cc1nc(C)ccc1OC,8,5,14,-4,-18,56*
O=S(=O)(c1cccc2nsnc12)N1CCOCC1,.,.,.,-9,114*,.
CNC[C@@H](Cc1ccccc1)NC[C@@H](CC1CCCCC1)NCCCc1ccccc1,44,74*,103*,-21,-58,89*
CN(C)S(=O)(=O)c1cccc(-n2sc3ccccc3c2=O)c1,10,-50,-9,-5,-8,65*
SMILES,EWS-Fli inh,PAX8 reporter,Env fusion inh,miR-122 sensor,C2C12 statin,GSIS activator
CC1(C)CN(O)CCN1O,73*,17,-40,.,.,2
COC(=O)NNC(=O)COc1ccc(Cl)cc1,0,.,.,-5,94*,3
COc1ccc(CN(C)C[C@@H]2Oc3ccc(NS(=O)(=O)c4c(C)noc4C)cc3CC(=O)N([C@@H](C)CO)C[C@H]2C)cc1,-11,.,-6[16.7 µM],-1[16.7 µM],3,2
Cc1nnsc1NC(=O)OCc1ccc(Cl)cc1Cl,.,.,.,3,12,.
O=[N+]([O-])c1cccc(Oc2ncccc2[N+](=O)[O-])c1,2,-3,.,-3,-3,78*
Cc1cc(C)cc(NS(=O)(=O)c2ccc(NC(=S)NC(=O)c3cccs3)cc2)c1,.,.,.,133*,.,-28
CO[C@@H]1CN(C)C(=O)c2cc(NS(C)(=O)=O)ccc2OC[C@@H](C)N(Cc2cccnc2)C[C@H]1C,-5,.,.,-1[16.7 µM],2,-9
CCOC(=O)[C@H]1[C@H]2COc3cc(OC)ccc3[C@@H]2N2C(=O)N(c3cccc(F)c3)C(=O)[C@@]12C,-1,-4,-2,0,-4,-30
C[C@H]1CN([C@@H](C)CO)C(=O)Cc2cc(NC(=O)Nc3ccc(C(F)(F)F)cc3)ccc2O[C@H]1CN(C)C(=O)NC1CCCCC1,-1,78*,-7[16.7 µM],-9[16.7 µM],48,.
C[C@@H]1CN([C@H](C)CO)C(=O)Cc2cc(NC(=O)Cc3cn(C)c4ccccc34)ccc2O[C@@H]1CN(C)S(C)(=O)=O,-4,-12,.,-13[16.7 µM],-16,1
C[C@H]1CCCCO[C@@H](CN(C)C(=O)c2ccncc2)[C@@H](C)CN([C@@H](C)CO)C(=O)c2cc(NC(=O)NC3CCCCC3)ccc2O1,-8,-35,-3[16.7 µM],13[16.7 µM],.,-7
Cc1noc(C)c1S(=O)(=O)N(C)C[C@H]1Oc2ccc(NC(=O)NC(C)C)cc2CC(=O)N([C@@H](C)CO)C[C@H]1C,-5,12,4[16.7 µM],6[16.7 µM],-13,5
COc1cc(C(=O)N/N=C/c2sccc2C)cc(OC)c1OC,55*,81*,-139,.,.,38
c1ccc(-c2ccc3c(c2)c2c4n3CCN=C4CCC2)cc1,.,.,60*,2,.,.
C[C@@H]1CN([C@@H](C)CO)S(=O)(=O)c2ccc(C#Cc3ccccc3F)cc2O[C@H]1CN(C)C(=O)Cc1ccccc1,37,92*,23[16.7 µM],1[16.7 µM],-57,-46
Cc1ccc(N=CC2=C(O)CC(c3ccc(Cl)cc3)CC2=O)cc1 (configuration not stated),6,146*,.,-3,.,-8
Cc1cc(C(=O)Nc2cccc3c2O[C@@H](CN(C)C(=O)Nc2ccc(C(F)(F)F)cc2)[C@H](C)CN([C@@H](C)CO)C3=O)n(C)n1,6,-8,29[16.7 µM],0[16.7 µM],-12,3
COc1ccccc1NS(=O)(=O)c1cc(NC(=O)C(C)(C)C)ccc1N1CCOCC1,-15,13,.,86,-10,1
O=C(NC1CCCc2ccccc21)C1CCN(c2c3c(nc4ncnn24)CCC3)CC1 (configuration not stated),2,.,.,1,-9,-7
CCN1C(=O)C(=O)c2cc(C)ccc21,13,-16,-17,-5,-4,7
